Our source for the outcome and AC50 values is PubChem BioAssay (EPA / NIEHS).

Structures are written as SMILES. Records with an inconclusive call do not appear. Active and inactive are the calls of the source. The calls were made as follows: active = hit-call score of the fitted dose curve at least 0.9, where 1 is the maximum; inconclusive = response in the unintended direction; inactive = score below 0.9.

Assay [1] concerns the target Androgen receptor (Homo sapiens) (UniProt P10275). Nature of the assay: ATG_AR_TRANS: Attagene TRANS-FACTORIAL HepG2 Assay for human Androgen Receptor (AR) (AID 2282973). The note with it: HepG2 Attagene TRANS-FACTORIAL AR reporter transcription. Summed up:
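Steps: transfect HepG2 with multiple GAL4-UAS reporter transcription units (TRANS format, exogenous NR-Gal4 protein); dose 24 h; isolate RNA, reverse-transcribe, PCR-amplify, FAM-label, HpaI-digest; resolve by capillary electrophoresis. Positive direction vs DMSO.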

Assay [2] addresses human AMP-activated Protein Kinase, alpha 1 (AMPKa1), PRKAA1 (gene 5562) (UniProt Q13131). Nature of the assay: NVS_ENZ_hAMPKa1: NovaScreen (NVS) Enzymatic Assay for human AMP-activated Protein Kinase, alpha 1 (AMPKa1) (AID 2283130). The gist of the method: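 Compounds were screened in duplicate at 25 uM, and those reaching ~30% inhibition were titrated up to 50 uM. The enzyme was recombinant human AMPKα1, and kinase turnover was read by fluorescence/mobility shift 1 h post-dosing as loss of signal versus DMSO.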

Assay [3] deals with human Ephrin type-A Receptor 2 (EphA2), EPHA2 (gene 1969) (UniProt P29317). Kind of assay: NVS_ENZ_hEphA2: NovaScreen (NVS) Enzymatic Assay for human Ephrin type-A Receptor 2 (EphA2) (AID 2283155). Summed up:
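Enzyme activity of recombinant EphA2 read by fluorescence after mobility-shift separation, 1 h after dosing. Chemicals first tested at 25 uM (duplicate); those passing threshold run as concentration series, top 50 uM, single replicate, relative to DMSO.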

For assay [4], the target named is rat Corticotropin Releasing Factor Receptor (CRF), Crhr1 (gene 58959) (UniProt P35353). Kind of assay: NVS_GPCR_rCRF: NovaScreen (NVS) G Protein-Coupled Receptor Assay for rat Corticotropin Releasing Factor Receptor (CRF) (AID 2283300). The gist of the method: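 Single-concentration (25 uM, duplicate) radioligand binding on rat cortical membrane preparations, counted by scintillation after 2 h. Activity scored as signal loss relative to DMSO negative control.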

The target of assay [5] is human Acetylcholinesterase (AChE), ACHE (gene 43) (UniProt P22303). Nature of the assay: NVS_ENZ_hAChE: NovaScreen (NVS) Enzymatic Assay for human Acetylcholinesterase (AChE) (AID 2283129). The gist of the method: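 Actives from a duplicate single-point screen (25 uM) were followed up in concentration series. Enzyme activity read by absorbance (colorimetric) 0.33 hour after dosing, cell-free, normalized to DMSO, with loss of signal scored.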

The subject of assay [6] is rat Monoamine Oxidase, MAO-A, Peripheral (MAOAP), gene 29253. Nature of the assay: NVS_ENZ_rMAOAP: NovaScreen (NVS) Enzymatic Assay for rat Monoamine Oxidase, MAO-A, Peripheral (MAOAP) (AID 2283237). Summed up: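 Scintillation counting tracked MAO-A activity in a cell-free rat liver mitochondrial membrane prep, read 1.17 hours after compound addition. Single-point duplicate testing at 25 uM preceded concentration-response follow-up; activity was fitted relative to DMSO.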

Assay [7] has as its target rat Oxytocin Receptor (OXT), Oxtr (gene 25342) (UniProt P70536). Nature of the assay: NVS_GPCR_rOXT: NovaScreen (NVS) G Protein-Coupled Receptor Assay for rat Oxytocin Receptor (OXT) (AID 2283330). The gist of the method:
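Binding to rat uterine membrane receptor was followed by scintillation counting of filter-trapped radioligand after 1 h. A 25 uM duplicate single-point screen preceded concentration series with a top of 50 uM. Signal loss was analysed relative to DMSO.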

For assay [8], the target named is Norway rat Vesicular Monoamine Transporter (VMAT2), neurotransmitter transporter, Slc18a2 (gene 25549) (UniProt Q01827). Kind of assay: NVS_TR_rVMAT2: NovaScreen (NVS) Transporter Assay for Norway rat Vesicular Monoamine Transporter (VMAT2), neurotransmitter transporter (AID 2283376).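 Also: actives lower the bound radioligand signal below the DMSO level.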 The gist of the method:
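Using rat forebrain membranes, specific radioligand binding to VMAT2 was measured by filtration and scintillation counting after 1 hour. Chemicals screened at 25 uM in duplicate, actives retested in concentration series, DMSO baseline.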

Assay [9] has as its target human Caspase 2 (CASP2), CASP2 (gene 835) (UniProt P42575). Kind of assay: NVS_ENZ_hCASP2: NovaScreen (NVS) Enzymatic Assay for human Caspase 2 (CASP2) (AID 2283135). The gist of the method:
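Single-point duplicate testing at 25 uM preceded concentration series topping at 50 uM. Activity of the recombinant E. coli-derived protease was followed by fluorescent substrate cleavage 1 h post-dosing, relative to DMSO.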

Assay [10] has as its target Bile acid receptor (Homo sapiens) (UniProt Q96RI1). Nature of the assay: NVS_NR_hFXR_Agonist: NovaScreen (NVS) Nuclear Receptor Binding Assay for human Farnesoid X Receptor Agonism (FXR) (AID 2283347). Summed up: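 Agonist-mode FXR assay read by time-resolved FRET 1 h after compound addition, using isolated human receptor protein without cells. Duplicate 25 uM single-point primary screen, concentration series for confirmed actives; DMSO as baseline.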

The target of assay [11] is human Phosphatase and Tensin Homolog (PTEN), PTEN (gene 5728) (UniProt P60484). Kind of assay: NVS_ENZ_hPTEN: NovaScreen (NVS) Enzymatic Assay for human Phosphatase and Tensin Homolog (PTEN) (AID 2283203). Summed up: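 Loss of fluorescent product signal after mobility-shift separation reports PTEN activity, recombinant human enzyme, 1 h after compound addition. Single 25 uM duplicate screen, then concentration-response on actives; DMSO baseline.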

For assay [12], the target named is human Fibroblast Growth Factor Receptor 1 (FGFR1), FGFR1 (gene 2260) (UniProt P11362). Kind of assay: NVS_ENZ_hFGFR1: NovaScreen (NVS) Enzymatic Assay for human Fibroblast Growth Factor Receptor 1 (FGFR1) (AID 2283159). The gist of the method: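 Cell-free recombinant kinase with fluorescent substrate, product separated by electrophoretic mobility shift; read 1 hour after dosing, loss of signal relative to DMSO. Initial screen in duplicate at 25 uM, actives followed in concentration series.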

Assay [13] has as its target human Mitogen-Activated Protein Kinase 1 (MAPK 1), MAPK1 (gene 5594) (UniProt P28482). Kind of assay: NVS_ENZ_hMAPK1: NovaScreen (NVS) Enzymatic Assay for human Mitogen-Activated Protein Kinase 1 (MAPK 1) (AID 2283175). Summed up:
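Cell-free recombinant human MAPK1 enzymatic assay, fluorescence/electrophoretic mobility shift read at 1 h; loss of signal vs DMSO. Primary screen in duplicate at 25 uM; actives (e.g. ≥30% inhibition) run as concentration-response up to 50 uM.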

In assay [14] the target is Voltage-dependent N-type calcium channel subunit alpha-1B (Rattus norvegicus) (UniProt Q02294). Kind of assay: NVS_IC_rCaChN: NovaScreen (NVS) Ion Channel Assay for rat Calcium Channel, Type N (CaChN) (AID 2283317).
The target in assay [15] is human Matrix Metalloproteinase-1 (MMP1), MMP1 (gene 4312) (UniProt P03956). Kind of assay: NVS_ENZ_hMMP1: NovaScreen (NVS) Enzymatic Assay for human Matrix Metalloproteinase-1 (MMP1) (AID 2283181). The gist of the method:
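Cell-free fluorescent substrate assay of human MMP1, read after 1 h. A single 25 uM duplicate screen was followed by concentration series to a maximum of 50 uM for actives meeting threshold; inhibition analysed against DMSO baseline.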

Sequence of Androgen receptor (Homo sapiens) (P10275 whole entry, looked up, the tested form may be a part): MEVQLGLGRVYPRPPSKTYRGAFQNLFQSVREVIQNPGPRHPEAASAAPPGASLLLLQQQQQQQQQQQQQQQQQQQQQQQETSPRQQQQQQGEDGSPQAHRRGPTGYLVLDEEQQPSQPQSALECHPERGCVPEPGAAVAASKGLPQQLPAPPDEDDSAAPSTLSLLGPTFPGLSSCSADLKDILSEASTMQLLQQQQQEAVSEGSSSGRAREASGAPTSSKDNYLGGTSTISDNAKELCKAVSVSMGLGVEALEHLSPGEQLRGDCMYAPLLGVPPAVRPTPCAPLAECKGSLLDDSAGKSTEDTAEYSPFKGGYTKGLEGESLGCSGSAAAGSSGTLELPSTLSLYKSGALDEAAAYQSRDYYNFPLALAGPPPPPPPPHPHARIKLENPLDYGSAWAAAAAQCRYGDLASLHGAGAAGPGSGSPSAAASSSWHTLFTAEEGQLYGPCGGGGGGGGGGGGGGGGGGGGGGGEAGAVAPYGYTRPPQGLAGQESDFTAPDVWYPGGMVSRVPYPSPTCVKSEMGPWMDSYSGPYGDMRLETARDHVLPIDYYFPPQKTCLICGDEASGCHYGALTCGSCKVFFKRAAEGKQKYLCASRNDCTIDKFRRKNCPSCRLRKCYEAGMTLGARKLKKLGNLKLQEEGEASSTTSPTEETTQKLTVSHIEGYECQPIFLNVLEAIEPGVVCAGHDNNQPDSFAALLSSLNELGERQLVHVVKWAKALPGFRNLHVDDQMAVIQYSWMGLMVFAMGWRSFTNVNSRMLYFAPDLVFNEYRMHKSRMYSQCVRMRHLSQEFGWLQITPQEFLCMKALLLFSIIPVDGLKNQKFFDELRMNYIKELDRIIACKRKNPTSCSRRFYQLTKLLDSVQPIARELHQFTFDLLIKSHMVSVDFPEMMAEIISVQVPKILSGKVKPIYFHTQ
Sequence of rat Oxytocin Receptor (OXT), Oxtr (gene 25342) (P70536 whole entry, looked up): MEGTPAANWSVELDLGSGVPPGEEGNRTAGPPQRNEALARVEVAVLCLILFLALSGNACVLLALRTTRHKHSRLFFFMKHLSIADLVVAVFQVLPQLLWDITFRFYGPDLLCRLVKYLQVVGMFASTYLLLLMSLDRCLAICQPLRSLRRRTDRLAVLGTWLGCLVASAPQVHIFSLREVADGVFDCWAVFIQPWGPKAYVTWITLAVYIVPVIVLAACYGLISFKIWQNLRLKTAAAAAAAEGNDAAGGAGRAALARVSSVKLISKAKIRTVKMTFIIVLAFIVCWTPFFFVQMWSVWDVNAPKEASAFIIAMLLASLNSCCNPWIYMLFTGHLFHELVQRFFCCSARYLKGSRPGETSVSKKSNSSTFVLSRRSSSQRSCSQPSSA
Sequence of human Ephrin type-A Receptor 2 (EphA2), EPHA2 (gene 1969) (P29317 whole entry, looked up): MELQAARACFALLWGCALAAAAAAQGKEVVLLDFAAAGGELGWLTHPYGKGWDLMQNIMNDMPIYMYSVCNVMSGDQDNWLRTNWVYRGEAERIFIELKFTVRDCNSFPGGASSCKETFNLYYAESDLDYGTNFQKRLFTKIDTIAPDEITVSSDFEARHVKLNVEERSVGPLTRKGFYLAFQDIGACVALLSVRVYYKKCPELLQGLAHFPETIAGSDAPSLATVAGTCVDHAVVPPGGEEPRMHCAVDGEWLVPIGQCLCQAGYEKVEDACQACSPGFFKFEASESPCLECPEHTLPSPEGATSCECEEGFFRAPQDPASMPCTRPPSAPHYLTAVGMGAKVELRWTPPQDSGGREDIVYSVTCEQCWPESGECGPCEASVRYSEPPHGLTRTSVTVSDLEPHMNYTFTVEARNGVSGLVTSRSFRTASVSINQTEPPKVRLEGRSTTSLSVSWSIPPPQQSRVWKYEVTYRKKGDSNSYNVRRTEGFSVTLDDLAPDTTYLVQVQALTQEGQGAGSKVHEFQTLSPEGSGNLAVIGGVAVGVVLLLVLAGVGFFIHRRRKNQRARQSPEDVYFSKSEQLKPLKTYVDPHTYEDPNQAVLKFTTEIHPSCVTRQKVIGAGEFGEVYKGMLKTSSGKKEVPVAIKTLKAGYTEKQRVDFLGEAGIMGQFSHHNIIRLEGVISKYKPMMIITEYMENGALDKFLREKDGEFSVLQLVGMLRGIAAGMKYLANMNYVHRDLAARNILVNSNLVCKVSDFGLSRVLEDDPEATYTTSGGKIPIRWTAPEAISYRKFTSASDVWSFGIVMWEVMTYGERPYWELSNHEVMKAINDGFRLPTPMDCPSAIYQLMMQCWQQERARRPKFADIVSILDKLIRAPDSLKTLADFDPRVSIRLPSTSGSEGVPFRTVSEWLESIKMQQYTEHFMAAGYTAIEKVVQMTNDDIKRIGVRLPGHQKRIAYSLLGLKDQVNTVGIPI
Sequence of human Acetylcholinesterase (AChE), ACHE (gene 43) (P22303 whole entry, looked up): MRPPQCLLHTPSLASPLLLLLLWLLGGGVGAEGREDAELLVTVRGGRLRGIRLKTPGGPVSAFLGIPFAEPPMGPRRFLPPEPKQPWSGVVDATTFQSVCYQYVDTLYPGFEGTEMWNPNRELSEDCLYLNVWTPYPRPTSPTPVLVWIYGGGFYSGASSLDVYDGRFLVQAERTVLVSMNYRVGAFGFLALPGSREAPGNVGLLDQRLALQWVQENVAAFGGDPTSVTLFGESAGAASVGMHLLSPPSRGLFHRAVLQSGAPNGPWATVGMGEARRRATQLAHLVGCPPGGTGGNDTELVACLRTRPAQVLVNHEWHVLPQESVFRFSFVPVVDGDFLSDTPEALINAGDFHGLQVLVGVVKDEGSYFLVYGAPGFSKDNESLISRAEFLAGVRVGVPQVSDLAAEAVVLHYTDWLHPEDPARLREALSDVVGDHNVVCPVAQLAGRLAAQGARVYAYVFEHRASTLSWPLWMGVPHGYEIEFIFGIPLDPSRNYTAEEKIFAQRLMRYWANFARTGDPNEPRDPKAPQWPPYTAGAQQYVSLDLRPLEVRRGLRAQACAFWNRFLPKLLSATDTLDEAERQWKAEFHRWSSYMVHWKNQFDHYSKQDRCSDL
Sequence of human AMP-activated Protein Kinase, alpha 1 (AMPKa1), PRKAA1 (gene 5562) (Q13131 whole entry, looked up): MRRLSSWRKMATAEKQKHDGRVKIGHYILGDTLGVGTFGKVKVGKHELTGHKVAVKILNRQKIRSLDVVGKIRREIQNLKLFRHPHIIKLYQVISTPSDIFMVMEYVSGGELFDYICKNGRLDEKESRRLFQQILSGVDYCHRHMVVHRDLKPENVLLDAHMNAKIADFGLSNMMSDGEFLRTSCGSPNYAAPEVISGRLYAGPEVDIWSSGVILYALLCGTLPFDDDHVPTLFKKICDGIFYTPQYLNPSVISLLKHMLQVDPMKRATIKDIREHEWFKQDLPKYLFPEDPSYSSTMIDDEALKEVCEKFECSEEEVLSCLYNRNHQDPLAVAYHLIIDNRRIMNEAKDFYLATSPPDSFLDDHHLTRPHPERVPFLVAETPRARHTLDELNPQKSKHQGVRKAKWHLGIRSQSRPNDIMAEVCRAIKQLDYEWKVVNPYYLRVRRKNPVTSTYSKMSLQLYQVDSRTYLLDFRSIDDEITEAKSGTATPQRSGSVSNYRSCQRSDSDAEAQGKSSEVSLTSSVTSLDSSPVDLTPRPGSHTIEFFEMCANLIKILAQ
Sequence of human Phosphatase and Tensin Homolog (PTEN), PTEN (gene 5728) (P60484 whole entry, looked up): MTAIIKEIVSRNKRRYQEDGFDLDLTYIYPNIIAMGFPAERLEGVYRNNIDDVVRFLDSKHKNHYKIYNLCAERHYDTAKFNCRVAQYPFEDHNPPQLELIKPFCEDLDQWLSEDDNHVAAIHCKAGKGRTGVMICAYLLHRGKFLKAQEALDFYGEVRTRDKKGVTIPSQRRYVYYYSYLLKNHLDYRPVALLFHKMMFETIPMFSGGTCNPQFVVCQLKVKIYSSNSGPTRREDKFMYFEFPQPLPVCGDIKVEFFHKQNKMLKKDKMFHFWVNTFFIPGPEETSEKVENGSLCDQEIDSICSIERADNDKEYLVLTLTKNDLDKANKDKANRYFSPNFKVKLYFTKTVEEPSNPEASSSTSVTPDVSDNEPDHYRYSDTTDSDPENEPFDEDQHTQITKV
Sequence of Bile acid receptor (Homo sapiens) (Q96RI1 whole entry, looked up): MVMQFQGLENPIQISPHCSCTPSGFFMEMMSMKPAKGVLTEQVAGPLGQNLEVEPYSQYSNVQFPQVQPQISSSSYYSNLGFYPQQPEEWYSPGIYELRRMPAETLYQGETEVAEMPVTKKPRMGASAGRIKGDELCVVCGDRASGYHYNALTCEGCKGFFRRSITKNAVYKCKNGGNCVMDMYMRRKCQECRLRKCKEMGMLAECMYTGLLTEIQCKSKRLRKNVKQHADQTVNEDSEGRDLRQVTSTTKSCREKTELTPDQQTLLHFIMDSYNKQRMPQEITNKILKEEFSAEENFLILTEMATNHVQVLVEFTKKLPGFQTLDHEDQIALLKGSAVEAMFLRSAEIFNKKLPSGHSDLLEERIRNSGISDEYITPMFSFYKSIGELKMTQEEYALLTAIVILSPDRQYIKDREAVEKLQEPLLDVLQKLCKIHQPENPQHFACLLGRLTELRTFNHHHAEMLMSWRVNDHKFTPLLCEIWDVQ
Sequence of human Mitogen-Activated Protein Kinase 1 (MAPK 1), MAPK1 (gene 5594) (P28482 whole entry, looked up): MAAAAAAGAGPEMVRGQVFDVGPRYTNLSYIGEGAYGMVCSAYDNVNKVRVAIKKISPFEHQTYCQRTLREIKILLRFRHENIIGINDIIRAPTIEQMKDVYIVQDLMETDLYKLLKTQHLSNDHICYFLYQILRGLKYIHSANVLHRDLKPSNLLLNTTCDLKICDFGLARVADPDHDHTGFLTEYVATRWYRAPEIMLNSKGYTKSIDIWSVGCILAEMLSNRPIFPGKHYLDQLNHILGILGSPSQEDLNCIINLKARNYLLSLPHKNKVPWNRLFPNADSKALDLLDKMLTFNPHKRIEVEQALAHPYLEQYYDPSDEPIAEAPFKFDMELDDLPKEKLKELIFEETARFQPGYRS

With `CCN(CC)C(=S)SSC(=S)N(CC)CC`, the call in [1], in assay [2], in assay [3] and in [4] was inactive.
One may read the AC50 as the midpoint of the concentration-response curve, whichever way the signal moves. As to `CCCOc1sc(C(=O)N2CCC(c3cc(CN)ccc3F)CC2)c(C)c1Br`, the result in assay [1], in assay [5] and in assay [3] was inactive. Moreover, the AC50 in [6] was 2600 nM (active); in assay [7], 23200 nM (active); in assay [8] it was 2890 nM (active).
For the compound `CCCCOC(=O)c1ccc(O)cc1`, the call in assay [1], in assay [9] and in assay [10] was inactive.
In the case of `CCOC=C(C(=O)OCC)C(=O)OCC`, the compound was called inactive in assay [1] and in [11].
Consider `CCCN(CCC)C(=O)SCC`, for which the call in [1], in assay [5] and in assay [7] was inactive.
On to `COCCOC[C@H](CC1(C(=O)NC2CCC(C(=O)O)CC2)CCCC1)C(=O)Oc1ccc2c(c1)CCC2` (stereo partly specified), for which the result in assay [1], in assay [12], in [13], in assay [14] and in assay [7] was inactive.
Take `CCCCCC(=O)O`: the outcome in assay [1], in [2] and in assay [15] was inactive.
